# Data from paper PMC7862700, “An all-to-all approach to the identification of sequence-specific readers for epigenetic DNA modifications on cytosine”.
# Tests used:
# Assay in all cases: DAPPL (digital affinity profiling via proximity ligation, sequencing); 10 mM Tris-HCl pH 7.5, 50 mM NaCl, 1 mM DTT, 4% glycerol, room temperature, 30 min; GST-TFs on glutathione beads, 16-mer random dsDNA library, 0.1% formaldehyde crosslink after washing; high values mean tight binding
# FEV = target: T1, FEV (Homo sapiens, UniProt Q99581 1-238); details: protein: recombinant; tags: N-terminal GST; dsDNA, one strand shown
# T1 sequence: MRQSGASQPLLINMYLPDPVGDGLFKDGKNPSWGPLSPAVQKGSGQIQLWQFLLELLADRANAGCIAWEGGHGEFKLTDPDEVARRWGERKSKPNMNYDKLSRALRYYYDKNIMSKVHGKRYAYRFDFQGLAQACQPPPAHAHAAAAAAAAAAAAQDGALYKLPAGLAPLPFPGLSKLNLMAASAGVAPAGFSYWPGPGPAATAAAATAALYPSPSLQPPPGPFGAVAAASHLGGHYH
# Summary of the method: (§1)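 Beads coated with glutathione captured GST-fused human transcription factors that had been expressed in yeast, and the factors were then given DNA barcodes and pooled with a tag-only sample. The pools were incubated with 200 nmole of a random double-stranded 16-mer DNA library in Tris/NaCl/DTT/glycerol buffer for 30 min at room temperature, washed, crosslinked with 0.1% formaldehyde and proximity-ligated with BsaI/T4 ligase at 37 °C for 1 h. PCR amplification and Illumina NextSeq500 sequencing came last. Binding signal is each hexamer's read frequency for a factor divided by its frequency for the tag-only sample.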
# ETV5 = ETV5 (Homo sapiens, UniProt P41161 1-510); details: protein: recombinant; tags: N-terminal GST; dsDNA, one strand shown
# Summary of the method: as §1
# HSF1 = HSF1 (Homo sapiens, UniProt Q00613 1-529); details: protein: recombinant; tags: N-terminal GST; chain copies: 3; dsDNA, one strand shown
# Summary of the method: as §1
# SPIC = target: T2, SPIC (Homo sapiens, UniProt Q8N5J4 1-248); details: protein: recombinant; tags: N-terminal GST; dsDNA, one strand shown
# T2 sequence: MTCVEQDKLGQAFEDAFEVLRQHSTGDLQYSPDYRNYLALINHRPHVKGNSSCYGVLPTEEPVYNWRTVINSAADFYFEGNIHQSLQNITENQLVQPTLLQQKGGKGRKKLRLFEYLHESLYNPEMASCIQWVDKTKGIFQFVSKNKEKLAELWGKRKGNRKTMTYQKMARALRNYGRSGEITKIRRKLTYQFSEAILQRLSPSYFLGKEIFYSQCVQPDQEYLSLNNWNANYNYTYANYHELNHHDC
# Summary of the method: as §1
# ELF4 = ELF4 (Homo sapiens, UniProt Q99607 1-663); details: protein: recombinant; tags: N-terminal GST; dsDNA, one strand shown
# Summary of the method: as §1
# ELK4 = target: T3, ELK4 (Homo sapiens, UniProt P28324-2 1-405); details: protein: recombinant; tags: N-terminal GST; dsDNA, one strand shown
# T3 sequence: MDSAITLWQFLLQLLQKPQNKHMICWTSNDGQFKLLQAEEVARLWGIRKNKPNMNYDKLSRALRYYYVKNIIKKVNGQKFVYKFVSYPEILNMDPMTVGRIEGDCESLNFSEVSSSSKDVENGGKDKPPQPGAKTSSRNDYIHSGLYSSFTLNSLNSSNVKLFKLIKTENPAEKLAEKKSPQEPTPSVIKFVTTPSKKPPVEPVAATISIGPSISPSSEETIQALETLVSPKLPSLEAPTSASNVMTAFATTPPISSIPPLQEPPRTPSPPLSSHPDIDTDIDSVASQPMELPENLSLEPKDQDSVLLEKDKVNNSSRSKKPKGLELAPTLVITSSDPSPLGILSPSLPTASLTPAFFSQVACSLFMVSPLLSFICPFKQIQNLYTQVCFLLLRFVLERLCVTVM
# Summary of the method: as §1
# ETV2 = target: T4, ETV2 (Homo sapiens, UniProt O00321 1-342); details: protein: recombinant; tags: N-terminal GST; dsDNA, one strand shown
# T4 sequence: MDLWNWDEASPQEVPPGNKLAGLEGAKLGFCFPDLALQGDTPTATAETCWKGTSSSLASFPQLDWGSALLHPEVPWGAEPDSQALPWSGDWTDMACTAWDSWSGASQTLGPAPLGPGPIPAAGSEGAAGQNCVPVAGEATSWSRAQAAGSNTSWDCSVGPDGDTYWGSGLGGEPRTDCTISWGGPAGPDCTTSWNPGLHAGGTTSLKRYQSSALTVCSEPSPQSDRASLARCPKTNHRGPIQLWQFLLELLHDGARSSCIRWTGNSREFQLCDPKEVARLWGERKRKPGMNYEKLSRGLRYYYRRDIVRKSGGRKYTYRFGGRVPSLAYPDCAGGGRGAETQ
# Summary of the method: as §1
# ELF3 = target: T5, ELF3 (Homo sapiens, UniProt P78545 1-371); details: protein: recombinant; tags: N-terminal GST; dsDNA, one strand shown
# T5 sequence: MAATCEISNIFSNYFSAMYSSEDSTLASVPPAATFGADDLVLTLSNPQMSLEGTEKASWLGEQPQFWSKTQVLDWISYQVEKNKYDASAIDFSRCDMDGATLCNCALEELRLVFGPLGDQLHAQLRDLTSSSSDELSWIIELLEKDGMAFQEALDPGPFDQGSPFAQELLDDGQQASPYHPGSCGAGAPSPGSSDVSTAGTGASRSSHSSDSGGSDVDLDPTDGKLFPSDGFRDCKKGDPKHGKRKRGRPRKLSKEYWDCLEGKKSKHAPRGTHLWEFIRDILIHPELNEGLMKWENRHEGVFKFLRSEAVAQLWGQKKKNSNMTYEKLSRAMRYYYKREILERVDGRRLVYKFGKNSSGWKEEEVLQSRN
# Summary of the method: as §1
# CRX = CRX (Homo sapiens, UniProt O43186 1-299); details: protein: recombinant; tags: N-terminal GST; dsDNA, one strand shown
# Summary of the method: as §1
# ETV1 = ETV1 (Homo sapiens, UniProt P50549 1-477); details: protein: recombinant; tags: N-terminal GST; dsDNA, one strand shown
# Summary of the method: as §1
# ERF = target: T6, ERF (Homo sapiens, UniProt P50548 1-548); details: protein: recombinant; tags: N-terminal GST; dsDNA, one strand shown
# T6 sequence: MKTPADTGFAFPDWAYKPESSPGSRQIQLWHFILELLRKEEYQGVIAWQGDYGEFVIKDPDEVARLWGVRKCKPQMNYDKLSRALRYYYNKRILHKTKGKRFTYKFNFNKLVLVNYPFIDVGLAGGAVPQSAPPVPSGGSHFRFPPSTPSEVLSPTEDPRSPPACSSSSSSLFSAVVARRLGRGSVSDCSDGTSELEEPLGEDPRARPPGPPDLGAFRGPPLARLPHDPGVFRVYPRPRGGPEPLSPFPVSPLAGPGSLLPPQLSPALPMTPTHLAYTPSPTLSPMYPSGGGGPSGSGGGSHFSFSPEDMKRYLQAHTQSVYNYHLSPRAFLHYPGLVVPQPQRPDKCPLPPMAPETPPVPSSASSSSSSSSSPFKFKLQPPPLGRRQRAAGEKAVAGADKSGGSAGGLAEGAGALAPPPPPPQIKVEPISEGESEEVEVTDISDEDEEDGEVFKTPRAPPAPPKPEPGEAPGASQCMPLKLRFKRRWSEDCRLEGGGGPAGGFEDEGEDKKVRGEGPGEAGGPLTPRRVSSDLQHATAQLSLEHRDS
# Summary of the method: as §1
# ETV3L = target: T7, ETV3L (Homo sapiens, UniProt Q6ZN32 1-361); details: protein: recombinant; tags: N-terminal GST; dsDNA, one strand shown
# T7 sequence: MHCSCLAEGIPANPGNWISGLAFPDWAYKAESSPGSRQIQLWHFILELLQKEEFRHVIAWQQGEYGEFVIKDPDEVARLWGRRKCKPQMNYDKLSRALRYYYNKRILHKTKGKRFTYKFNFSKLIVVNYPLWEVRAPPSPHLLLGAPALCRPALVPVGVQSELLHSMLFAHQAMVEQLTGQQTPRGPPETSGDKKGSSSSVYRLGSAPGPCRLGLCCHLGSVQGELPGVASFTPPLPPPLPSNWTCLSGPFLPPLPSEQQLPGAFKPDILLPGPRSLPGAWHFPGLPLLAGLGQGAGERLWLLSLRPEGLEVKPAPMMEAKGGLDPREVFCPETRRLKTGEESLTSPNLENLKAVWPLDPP
# Summary of the method: as §1
# ETS2 = target: T8, ETS2 (Homo sapiens, UniProt P15036 1-469); details: protein: recombinant; tags: N-terminal GST; dsDNA, one strand shown
# T8 sequence: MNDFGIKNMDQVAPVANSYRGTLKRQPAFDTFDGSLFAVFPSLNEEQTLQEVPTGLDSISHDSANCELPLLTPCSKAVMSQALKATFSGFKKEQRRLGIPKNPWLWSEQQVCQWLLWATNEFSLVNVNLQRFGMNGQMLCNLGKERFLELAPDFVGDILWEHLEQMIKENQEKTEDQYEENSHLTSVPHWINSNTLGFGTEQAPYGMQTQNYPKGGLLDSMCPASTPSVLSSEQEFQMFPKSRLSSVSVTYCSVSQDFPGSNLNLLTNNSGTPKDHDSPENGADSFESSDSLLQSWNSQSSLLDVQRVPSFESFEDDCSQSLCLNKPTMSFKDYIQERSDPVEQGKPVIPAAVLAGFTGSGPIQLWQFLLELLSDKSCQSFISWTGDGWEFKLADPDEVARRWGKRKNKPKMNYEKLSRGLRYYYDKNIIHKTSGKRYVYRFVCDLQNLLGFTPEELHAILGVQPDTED
# Summary of the method: as §1
# SPDEF = target: T9, SPDEF (Homo sapiens, UniProt O95238 1-335); details: protein: recombinant; tags: N-terminal GST; dsDNA, one strand shown
# T9 sequence: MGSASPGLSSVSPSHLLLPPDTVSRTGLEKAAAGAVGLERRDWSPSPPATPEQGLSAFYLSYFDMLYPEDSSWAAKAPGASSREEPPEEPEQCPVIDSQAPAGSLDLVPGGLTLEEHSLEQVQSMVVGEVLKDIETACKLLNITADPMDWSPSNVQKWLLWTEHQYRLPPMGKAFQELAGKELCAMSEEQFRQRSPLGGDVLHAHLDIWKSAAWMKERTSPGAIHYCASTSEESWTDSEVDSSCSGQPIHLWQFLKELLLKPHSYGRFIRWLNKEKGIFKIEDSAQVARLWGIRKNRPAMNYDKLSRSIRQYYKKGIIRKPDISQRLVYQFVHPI
# Summary of the method: as §1
# ETV7 = target: T10, ETV7 (Homo sapiens, UniProt Q9Y603 1-341); details: protein: recombinant; tags: N-terminal GST; dsDNA, one strand shown
# T10 sequence: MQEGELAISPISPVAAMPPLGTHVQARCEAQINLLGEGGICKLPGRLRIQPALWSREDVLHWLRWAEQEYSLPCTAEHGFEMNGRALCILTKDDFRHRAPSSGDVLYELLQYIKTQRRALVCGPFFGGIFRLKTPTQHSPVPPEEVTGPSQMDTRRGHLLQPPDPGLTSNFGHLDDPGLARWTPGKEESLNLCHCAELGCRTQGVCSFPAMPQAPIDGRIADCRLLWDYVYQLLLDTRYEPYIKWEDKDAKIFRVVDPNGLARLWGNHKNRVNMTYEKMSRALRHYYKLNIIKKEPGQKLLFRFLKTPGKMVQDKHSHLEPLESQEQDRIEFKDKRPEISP
# Summary of the method: as §1
# ELF5 = target: T11, ELF5 (Homo sapiens, UniProt Q9UKW6-2 1-255); details: protein: recombinant; tags: N-terminal GST; dsDNA, one strand shown
# T11 sequence: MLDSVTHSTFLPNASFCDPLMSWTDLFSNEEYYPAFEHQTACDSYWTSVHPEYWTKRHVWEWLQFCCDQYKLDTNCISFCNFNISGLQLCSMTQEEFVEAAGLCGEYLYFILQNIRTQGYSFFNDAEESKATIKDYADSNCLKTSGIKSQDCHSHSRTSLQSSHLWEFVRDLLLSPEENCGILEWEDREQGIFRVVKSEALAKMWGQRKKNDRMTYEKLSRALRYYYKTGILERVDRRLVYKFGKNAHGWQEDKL
# Summary of the method: as §1
# ETV3 = target: T12, ETV3 (Homo sapiens, UniProt P41162-2 1-143); details: protein: recombinant; tags: N-terminal GST; dsDNA, one strand shown
# T12 sequence: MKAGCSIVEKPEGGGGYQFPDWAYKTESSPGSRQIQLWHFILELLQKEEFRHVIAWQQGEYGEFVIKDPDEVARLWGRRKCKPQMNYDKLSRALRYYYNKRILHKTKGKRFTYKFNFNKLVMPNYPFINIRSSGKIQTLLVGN
# Summary of the method: as §1
# ETV6 = ETV6 (Homo sapiens, UniProt P41212 1-452); details: protein: recombinant; tags: N-terminal GST; dsDNA, one strand shown
# Summary of the method: as §1
# Sequence of CRX (O43186 whole entry): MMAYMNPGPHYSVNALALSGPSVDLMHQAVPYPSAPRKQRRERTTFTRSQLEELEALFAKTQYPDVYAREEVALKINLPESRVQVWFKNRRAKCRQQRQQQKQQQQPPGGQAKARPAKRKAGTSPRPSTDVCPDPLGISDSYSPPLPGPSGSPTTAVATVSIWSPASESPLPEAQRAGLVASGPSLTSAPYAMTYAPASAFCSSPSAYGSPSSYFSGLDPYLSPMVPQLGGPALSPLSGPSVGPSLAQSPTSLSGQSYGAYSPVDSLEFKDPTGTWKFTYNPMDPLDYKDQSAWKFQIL
# Sequence of ETV1 (P50549 whole entry): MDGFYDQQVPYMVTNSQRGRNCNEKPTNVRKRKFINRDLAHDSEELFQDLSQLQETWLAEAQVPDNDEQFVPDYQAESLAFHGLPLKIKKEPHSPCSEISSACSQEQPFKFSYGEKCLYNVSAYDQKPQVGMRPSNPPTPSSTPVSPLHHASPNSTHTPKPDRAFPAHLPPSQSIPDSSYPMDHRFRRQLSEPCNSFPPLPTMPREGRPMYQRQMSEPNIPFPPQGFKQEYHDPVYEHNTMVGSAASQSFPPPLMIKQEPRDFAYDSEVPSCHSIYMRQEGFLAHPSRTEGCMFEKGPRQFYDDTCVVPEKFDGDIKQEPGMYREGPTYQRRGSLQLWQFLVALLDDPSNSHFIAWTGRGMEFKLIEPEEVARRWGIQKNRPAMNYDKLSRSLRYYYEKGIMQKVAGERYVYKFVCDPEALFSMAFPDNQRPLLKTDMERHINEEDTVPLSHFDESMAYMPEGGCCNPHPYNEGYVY
# Sequence of ELF4 (Q99607 whole entry): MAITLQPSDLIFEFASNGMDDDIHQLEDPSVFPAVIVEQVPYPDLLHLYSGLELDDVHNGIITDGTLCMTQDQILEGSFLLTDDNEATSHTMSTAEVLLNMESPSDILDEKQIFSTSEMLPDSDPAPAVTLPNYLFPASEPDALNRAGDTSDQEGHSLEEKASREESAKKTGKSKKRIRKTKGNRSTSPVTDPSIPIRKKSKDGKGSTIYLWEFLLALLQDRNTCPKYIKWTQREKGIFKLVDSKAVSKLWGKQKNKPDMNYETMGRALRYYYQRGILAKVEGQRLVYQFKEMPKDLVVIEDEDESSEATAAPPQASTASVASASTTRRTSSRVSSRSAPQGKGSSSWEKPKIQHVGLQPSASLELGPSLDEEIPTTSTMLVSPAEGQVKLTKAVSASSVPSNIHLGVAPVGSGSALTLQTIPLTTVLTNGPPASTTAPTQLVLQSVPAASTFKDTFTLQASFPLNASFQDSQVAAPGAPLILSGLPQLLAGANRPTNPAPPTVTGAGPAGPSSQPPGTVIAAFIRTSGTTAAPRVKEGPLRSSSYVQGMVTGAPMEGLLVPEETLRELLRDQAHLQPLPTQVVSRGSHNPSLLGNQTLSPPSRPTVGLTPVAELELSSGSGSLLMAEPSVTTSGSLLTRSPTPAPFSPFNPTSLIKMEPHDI
# Sequence of ETV5 (P41161 whole entry): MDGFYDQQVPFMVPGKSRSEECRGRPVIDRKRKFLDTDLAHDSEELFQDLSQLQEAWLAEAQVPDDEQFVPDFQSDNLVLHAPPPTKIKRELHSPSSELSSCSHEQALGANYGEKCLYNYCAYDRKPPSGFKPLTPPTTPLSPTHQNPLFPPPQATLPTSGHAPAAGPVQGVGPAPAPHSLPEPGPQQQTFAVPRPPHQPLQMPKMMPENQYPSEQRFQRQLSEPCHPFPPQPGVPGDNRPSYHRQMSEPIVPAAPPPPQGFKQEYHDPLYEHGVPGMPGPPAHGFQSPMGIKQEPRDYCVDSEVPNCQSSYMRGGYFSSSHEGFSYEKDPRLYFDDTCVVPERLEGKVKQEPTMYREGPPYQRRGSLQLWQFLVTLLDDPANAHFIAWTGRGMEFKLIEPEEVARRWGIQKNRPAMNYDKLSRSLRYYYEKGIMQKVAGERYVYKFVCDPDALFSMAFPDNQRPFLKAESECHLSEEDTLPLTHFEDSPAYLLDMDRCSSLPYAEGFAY
# Sequence of HSF1 (Q00613 whole entry): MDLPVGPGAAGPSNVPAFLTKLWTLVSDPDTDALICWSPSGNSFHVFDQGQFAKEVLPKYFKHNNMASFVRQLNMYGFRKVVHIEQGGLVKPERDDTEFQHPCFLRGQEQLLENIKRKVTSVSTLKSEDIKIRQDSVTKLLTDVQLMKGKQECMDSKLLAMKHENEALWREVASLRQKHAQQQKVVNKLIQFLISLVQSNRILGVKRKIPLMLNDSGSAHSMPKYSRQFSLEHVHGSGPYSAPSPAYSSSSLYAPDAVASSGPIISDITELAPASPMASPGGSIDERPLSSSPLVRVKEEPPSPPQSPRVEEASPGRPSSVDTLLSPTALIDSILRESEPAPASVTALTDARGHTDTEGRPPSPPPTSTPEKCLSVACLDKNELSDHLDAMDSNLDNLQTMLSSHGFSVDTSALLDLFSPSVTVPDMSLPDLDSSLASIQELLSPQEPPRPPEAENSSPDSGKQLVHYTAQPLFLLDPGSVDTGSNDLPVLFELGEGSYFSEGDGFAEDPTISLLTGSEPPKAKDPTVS
# Sequence of ETV6 (P41212 whole entry): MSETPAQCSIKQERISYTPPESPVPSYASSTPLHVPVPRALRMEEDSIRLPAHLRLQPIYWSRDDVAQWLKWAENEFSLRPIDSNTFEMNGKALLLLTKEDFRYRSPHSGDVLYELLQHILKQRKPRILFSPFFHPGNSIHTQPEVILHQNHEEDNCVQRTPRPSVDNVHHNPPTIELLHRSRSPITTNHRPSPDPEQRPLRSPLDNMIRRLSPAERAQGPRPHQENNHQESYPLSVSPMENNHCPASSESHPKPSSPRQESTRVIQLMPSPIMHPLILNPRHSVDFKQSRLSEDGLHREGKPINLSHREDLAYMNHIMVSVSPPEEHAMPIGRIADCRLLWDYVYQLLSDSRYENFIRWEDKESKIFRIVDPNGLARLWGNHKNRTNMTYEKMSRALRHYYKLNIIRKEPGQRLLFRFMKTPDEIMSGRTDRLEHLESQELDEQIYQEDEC
sequence,measurement,setting,value
GTTGCT,binding signal,FEV,"1.18 fold enrichment (6-mer frequency, TF over GST control)"
same,binding signal,ETV5,"1.28 fold enrichment (6-mer frequency, TF over GST control)"
same,binding signal,HSF1,"1.09 fold enrichment (6-mer frequency, TF over GST control)"
same,binding signal,SPIC,"1.28 fold enrichment (6-mer frequency, TF over GST control)"
same,binding signal,ELF4,"1.27 fold enrichment (6-mer frequency, TF over GST control)"
same,binding signal,ELK4,"1.33 fold enrichment (6-mer frequency, TF over GST control)"
same,binding signal,ETV2,"1.26 fold enrichment (6-mer frequency, TF over GST control)"
same,binding signal,ELF3,"1.16 fold enrichment (6-mer frequency, TF over GST control)"
same,binding signal,CRX,"1.06 fold enrichment (6-mer frequency, TF over GST control)"
same,binding signal,ETV1,"1.38 fold enrichment (6-mer frequency, TF over GST control)"
same,binding signal,ERF,"1.27 fold enrichment (6-mer frequency, TF over GST control)"
same,binding signal,ETV3L,"1.26 fold enrichment (6-mer frequency, TF over GST control)"
same,binding signal,ETS2,"1.22 fold enrichment (6-mer frequency, TF over GST control)"
same,binding signal,SPDEF,"1.27 fold enrichment (6-mer frequency, TF over GST control)"
same,binding signal,ETV7,"1.38 fold enrichment (6-mer frequency, TF over GST control)"
same,binding signal,ELF5,"1.27 fold enrichment (6-mer frequency, TF over GST control)"
same,binding signal,ETV3,"1.51 fold enrichment (6-mer frequency, TF over GST control)"
same,binding signal,ETV6,"1.29 fold enrichment (6-mer frequency, TF over GST control)"
